Measured values as given in PubChem BioAssay (NCATS).
Values joined by “and” are separate entries in the source; they are usually repeats but may differ in a detail not shown here. Equal entries are not always repeated. Records with an inconclusive call do not appear. Active and inactive are the calls of the source. Unless noted, calls follow the shape of the full dose curve.

Legend:
[1] = qHTS assay for small molecule agonists of retinoid X receptor alpha signaling (AID 588544); settings: HEK293T RXRa-UAS-bla, beta-lactamase reporter, 18 h; 530 nm emission;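 as to activation: 0% = DMSO basal wells and 100% = reference agonist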
[2] = target: Retinoic acid receptor RXR-alpha (Homo sapiens) (UniProt P19793); test: as above; settings: HEK293T RXRa-UAS-bla, beta-lactamase reporter, 18 h; series mostly up to 76.7 µM
Sequence of Retinoic acid receptor RXR-alpha (Homo sapiens) (P19793 whole entry, looked up): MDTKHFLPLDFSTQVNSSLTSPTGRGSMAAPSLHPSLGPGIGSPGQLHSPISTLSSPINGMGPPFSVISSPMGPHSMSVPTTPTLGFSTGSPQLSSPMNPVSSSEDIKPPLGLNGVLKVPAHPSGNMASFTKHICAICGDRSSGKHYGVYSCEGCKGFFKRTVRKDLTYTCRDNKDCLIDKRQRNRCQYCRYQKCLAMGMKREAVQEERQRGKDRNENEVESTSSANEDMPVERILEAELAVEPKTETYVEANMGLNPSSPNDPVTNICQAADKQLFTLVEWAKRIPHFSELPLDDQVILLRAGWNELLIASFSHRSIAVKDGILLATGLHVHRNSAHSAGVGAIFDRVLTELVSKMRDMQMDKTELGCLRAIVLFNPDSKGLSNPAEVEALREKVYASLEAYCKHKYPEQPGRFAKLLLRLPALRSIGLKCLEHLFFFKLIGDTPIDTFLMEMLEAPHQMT

[3] = target: Thyroid hormone receptor beta (Homo sapiens) (UniProt P10828); test: qHTS assay for small molecule agonists of thyroid hormone receptor beta signaling (AID 588545); settings: TR-UAS-bla GripTite HEK 293, beta-lactamase ratio, agonist mode, 18 h, percent of T3 response, DMSO as zero; series mostly up to 76.7 µM;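 also: 0% = DMSO only and 100% = 10 nM T3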
Sequence of Thyroid hormone receptor beta (Homo sapiens) (P10828 whole entry, looked up): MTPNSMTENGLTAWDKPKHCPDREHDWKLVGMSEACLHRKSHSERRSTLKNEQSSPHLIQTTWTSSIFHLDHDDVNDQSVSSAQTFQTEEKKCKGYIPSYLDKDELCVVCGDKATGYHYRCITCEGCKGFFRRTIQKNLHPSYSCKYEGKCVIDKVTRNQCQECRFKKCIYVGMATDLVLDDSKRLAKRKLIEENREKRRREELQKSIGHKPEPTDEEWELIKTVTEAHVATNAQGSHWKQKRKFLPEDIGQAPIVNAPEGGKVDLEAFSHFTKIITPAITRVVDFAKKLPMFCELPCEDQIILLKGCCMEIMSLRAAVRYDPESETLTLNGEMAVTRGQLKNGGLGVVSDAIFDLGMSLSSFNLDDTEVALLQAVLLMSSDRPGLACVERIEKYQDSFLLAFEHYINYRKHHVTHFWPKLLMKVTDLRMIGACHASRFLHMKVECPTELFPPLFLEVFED
Summary of the method: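 Beta-lactamase reporter activity under TR response element control is measured in HEK 293 cells after 18 hrs compound exposure. Signal is ratiometric CCF4 fluorescence, 460/530 nm.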

[4] = qHTS assay for small molecule antagonists of retinoid X receptor alpha signaling (AID 588546; active = well fitted inhibition curve with a large enough effect in the signal ratio, with a control signal flat, not every such curve was filed as active; the % refers to the signal ratio;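 also: cells stimulated with 9-cis-retinoic acid as agonist; % is scaled to controls: 0 for no effect and ±100 for the full control effect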); settings: HEK293T RXRa-UAS-bla, beta-lactamase ratio, antagonist mode; measured here: W530 green channel, cytotoxicity proxy
Summary of the method: (§1)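 Beta-lactamase reporter inhibition, read as CCF4 fluorescence ratio (ex 405, em 460/530 nm) after 2 h at RT. HEK293T UAS-bla cells, 2500/well, were stimulated with 9-cis-RA at 500 or 100 nM final alongside test compound for 18 h at 37 C.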

[5] = target: Retinoic acid receptor RXR-alpha (Homo sapiens) (UniProt P19793); test: as above; settings: HEK293T RXRa-UAS-bla, beta-lactamase ratio, antagonist mode
Summary of the method: as §1

[6] = target: Thyroid hormone receptor beta (Homo sapiens) (UniProt P10828); test: qHTS assay for small molecule antagonists of thyroid hormone receptor beta signaling (AID 588547; active = well fitted inhibition curve with a large enough effect in the signal ratio, with a control signal flat, not every such curve was filed as active; the % refers to the signal ratio;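 also: cells stimulated with 0.4 nM T3 agonist during compound exposure; % is scaled to controls: 0 for no effect and ±100 for the full control effect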); settings: TR-UAS-bla HEK293, beta-lactamase ratio, antagonist mode, 18 h
Summary of the method: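 Inhibition of T3-driven (0.4nM final) beta-lactamase reporter activity was measured over 0.59 nM to 92 uM compound after 18 h at 37 C. The cells were GripTite HEK293 TR-UAS-bla in charcoal/dextran-stripped serum, with CCF4 ratio read-out and IC50 from Hill fits.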

[7] = target: Voltage-gated inwardly rectifying potassium channel KCNH2 (Homo sapiens) (UniProt Q12809); test: qHTS Assay for Small Molecule Inhibitors of the Human hERG Channel Activity (AID 588834; active = well fitted inhibition curve with a large enough effect;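 also: top concentration of the series differs between compounds; % is scaled to controls: 0 for no effect and ±100 for the full control effect; lower thallium flux fluorescence means stronger hERG block; nearly all actives have a fitted effect of over 50% in size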); settings: U2OS BacMam hERG, FluxOR thallium flux fluorescence; series mostly up to 92.2 µM
Sequence of Voltage-gated inwardly rectifying potassium channel KCNH2 (Homo sapiens) (Q12809 whole entry, looked up): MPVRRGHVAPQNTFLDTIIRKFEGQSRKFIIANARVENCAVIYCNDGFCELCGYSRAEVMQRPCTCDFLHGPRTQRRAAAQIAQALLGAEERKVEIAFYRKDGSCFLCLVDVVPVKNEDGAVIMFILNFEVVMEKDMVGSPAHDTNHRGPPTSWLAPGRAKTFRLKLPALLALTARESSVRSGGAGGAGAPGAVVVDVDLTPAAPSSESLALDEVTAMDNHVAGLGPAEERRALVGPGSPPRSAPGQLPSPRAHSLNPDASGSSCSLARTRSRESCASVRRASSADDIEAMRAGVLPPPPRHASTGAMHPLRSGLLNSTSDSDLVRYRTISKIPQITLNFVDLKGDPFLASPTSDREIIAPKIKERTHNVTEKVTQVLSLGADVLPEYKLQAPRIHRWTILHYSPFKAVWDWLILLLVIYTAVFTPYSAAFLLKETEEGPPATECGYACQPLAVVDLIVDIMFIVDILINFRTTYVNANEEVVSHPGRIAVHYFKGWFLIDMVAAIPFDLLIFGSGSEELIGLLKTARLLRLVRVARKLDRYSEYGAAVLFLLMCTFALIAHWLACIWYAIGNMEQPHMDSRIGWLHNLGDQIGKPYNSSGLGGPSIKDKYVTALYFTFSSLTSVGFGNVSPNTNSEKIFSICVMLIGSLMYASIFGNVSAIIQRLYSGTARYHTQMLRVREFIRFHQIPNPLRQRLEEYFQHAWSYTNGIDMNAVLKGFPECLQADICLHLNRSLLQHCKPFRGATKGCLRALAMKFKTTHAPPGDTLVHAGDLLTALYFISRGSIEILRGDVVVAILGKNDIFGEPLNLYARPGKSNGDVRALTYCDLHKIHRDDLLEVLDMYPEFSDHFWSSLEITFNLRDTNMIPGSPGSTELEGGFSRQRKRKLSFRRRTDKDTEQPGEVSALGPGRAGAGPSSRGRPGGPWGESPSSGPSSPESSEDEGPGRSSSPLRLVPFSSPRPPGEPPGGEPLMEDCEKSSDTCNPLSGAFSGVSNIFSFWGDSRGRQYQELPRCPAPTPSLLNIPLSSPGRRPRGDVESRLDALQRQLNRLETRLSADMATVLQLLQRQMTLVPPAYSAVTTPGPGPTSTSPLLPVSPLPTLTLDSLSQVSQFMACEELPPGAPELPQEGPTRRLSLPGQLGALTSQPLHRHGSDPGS
Summary of the method: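 Blockade is seen as reduced FluxOR thallium-flux fluorescence in U2OS cells expressing hERG from a BacMam construct, in Opti-MEM with 2% FCS. Concentration-response data fitted to the Hill equation for AC50.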

[8] = qHTS assay for small molecule agonists of the antioxidant response element (ARE) signaling pathway (AID 651741; active = well fitted activation curve with a large enough effect in the signal ratio; the % refers to the signal ratio; also: potency is read from the fitted curve at half-maximal effect; as to activation: % of control where 0% means no effect); settings: HepG2 ARE-bla reporter, beta-lactamase FRET ratio, 16 h; series mostly up to 96 µM
Summary of the method: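 Seeding 2,000 ARE-bla HepG2 cells per well preceded a 5 h incubation at 37 C/5% CO2 and a 16 h compound exposure at 37 C. Beta-lactamase reporter activity was then quantified by fluorescence after 2 h with LiveBLAzer B/G FRET substrate.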

[9] = qHTS assay for small molecule activators of the p53 signaling pathway (AID 651743; active = well fitted activation curve with a large enough effect in the signal ratio, not every such curve was filed as active; the % refers to the signal ratio; also: % of control where 0% means no effect); settings: HCT-116 p53RE-bla, beta-lactamase FRET ratio, 16 h; stronger effect = higher value
Summary of the method: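 Screen for p53 pathway agonists uses stably transfected p53RE-bla HCT-116 cells, 4,000 per well, treated 16 h at 37 C with compounds in DMSO.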

C=C(C)C(=O)OCC(C)O (stereo not given)
max response [1]: -4.4% | outcome [2]: inactive | outcome [3]: inactive | max response [4]: -2% | max response [5]: 5.46% (inactive) | activity change % (negative = inhibition) [6]: 11.2% (inactive) | Potency [7]: inactive | Potency [8]: inactive

O=C(Cl)c1c(Cl)cccc1Cl
max response [1]: -8.14% | outcome [2]: inactive | outcome [3]: inactive | max response [4]: -4.7% | max response [5]: 4.97% (inactive) | activity change % (negative = inhibition) [6]: -15.6% (inactive) | Potency [7]: inactive | Potency [8]: inactive

Cc1cccc(C)c1
max response [1]: -8.44% | outcome [2]: inactive | outcome [3]: inactive | max response [4]: -8.63% | max response [5]: -1.87% (inactive) | activity change % (negative = inhibition) [6]: 21.6% (inactive) | Potency [7]: inactive

CNc1ccc([N+](=O)[O-])cc1
max response [1]: 3.4% | outcome [2]: inactive | outcome [3]: inactive | max response [4]: 8.47% | max response [5]: 0.864% (inactive) | activity change % (negative = inhibition) [6]: 2.18% (inactive) | Potency [7]: inactive

ClCCl
max response [1]: -5.75% | outcome [2]: inactive | outcome [3]: inactive | max response [4]: 3.57% | max response [5]: 5.83% (inactive) | activity change % (negative = inhibition) [6]: 0.0464% (inactive) | Potency [7]: inactive | Potency [8]: inactive

Cc1cccc(Br)c1
max response [1]: -0.411% | outcome [2]: inactive | outcome [3]: inactive | max response [4]: -8.74% | max response [5]: 17.3% (inactive) | activity change % (negative = inhibition) [6]: 0.545% (inactive) | Potency [7]: inactive | Potency [8]: inactive | activation [9]: -1.99% (inactive)

CC(C)(C)c1ccc(OCC2CO2)cc1 (stereo not given)
max response [1]: -13.4% | outcome [2]: inactive | outcome [3]: inactive | max response [4]: -2.99% | max response [5]: 11.5% (inactive) | activity change % (negative = inhibition) [6]: 5.82% (inactive)

Cc1cccc(C)c1[N+](=O)[O-]
max response [1]: 18.2% and 6.02% | outcome [2]: inactive | outcome [3]: inactive | max response [4]: 3.43% and -1.96% | max response [5]: -16.7% (inactive) and -18.1% (inactive) | activity change % (negative = inhibition) [6]: 3.5% (inactive) and -3.75% (inactive) | Potency [7]: inactive | Potency [8]: inactive

Fc1ccccc1
max response [1]: -11.1% | outcome [2]: inactive | outcome [3]: inactive | max response [4]: -11.6% | max response [5]: -5.23% (inactive) | activity change % (negative = inhibition) [6]: -5.64% (inactive) | Potency [7]: inactive | Potency [8]: inactive

O=P(O)(OCc1ccccc1)OCc1ccccc1
max response [1]: 6.08% | outcome [2]: inactive | outcome [3]: inactive | max response [4]: -0.49% | max response [5]: -5.97% (inactive) | activity change % (negative = inhibition) [6]: 0.248% (inactive) | Potency [7]: inactive

C/C(C=O)=C/c1ccccc1
max response [1]: -15.6% | outcome [2]: inactive | outcome [3]: inactive | max response [4]: 2.35% | max response [5]: -7.56% (inactive) | activity change % (negative = inhibition) [6]: -5.38% (inactive) | Potency [7]: inactive

CCCCN(CCO)CCCC
max response [1]: -2.59% | outcome [2]: inactive | outcome [3]: inactive | max response [4]: -12.3% | max response [5]: 4.73% (inactive) | activity change % (negative = inhibition) [6]: 22.2% (inactive) | Potency [7]: inactive | Potency [8]: inactive

OC/C(Br)=C(\Br)CO
max response [1]: -4.05% | outcome [2]: inactive | outcome [3]: inactive | max response [4]: -2.68% | max response [5]: -0.311% (inactive) | activity change % (negative = inhibition) [6]: -11.8% (inactive) | Potency [7]: inactive

O=Cc1ccc(CO)o1
max response [1]: -13.3% | outcome [2]: inactive | outcome [3]: inactive | max response [4]: 0.176% | max response [5]: 8.3% (inactive) | activity change % (negative = inhibition) [6]: 7.62% (inactive) | Potency [7]: inactive

CC=C(Cl)Cl
max response [1]: -16.9% | outcome [2]: inactive | outcome [3]: inactive | max response [4]: -7.38% | max response [5]: -5.31% (inactive) | activity change % (negative = inhibition) [6]: -14.6% (inactive) | Potency [7]: inactive

Cc1c(N)cccc1N
max response [1]: -3.37% | outcome [2]: inactive | outcome [3]: inactive | max response [4]: -4.94% | max response [5]: -6.28% (inactive) | activity change % (negative = inhibition) [6]: -2.96% (inactive) | Potency [7]: inactive

C1CCC2OC2C1 (stereo not given)
max response [1]: 6.92% | outcome [2]: inactive | outcome [3]: inactive | max response [4]: -13.8% | max response [5]: 6.91% (inactive) | activity change % (negative = inhibition) [6]: 14.7% (inactive) | Potency [7]: inactive

CCCCCNCCCCC
max response [1]: 1.44% and -10.1% | outcome [2]: inactive | outcome [3]: inactive | max response [4]: -1.51% and -1.45% | max response [5]: 4.32% (inactive) and 13.3% (inactive) | activity change % (negative = inhibition) [6]: -1.69% (inactive) and -17.1% (inactive) | Potency [7]: inactive | Potency [8]: inactive | activation [9]: -2.16% (inactive) and -1.29% (inactive)

Nc1ccccc1S(=O)(=O)O
max response [1]: 0.0246% | outcome [2]: inactive | outcome [3]: inactive | max response [4]: -2.85% | max response [5]: 1.63% (inactive) | activity change % (negative = inhibition) [6]: 5.88% (inactive) | Potency [7]: inactive

CC(C)=CCC/C(C)=C/C=O
max response [1]: 15.9% and -0.251% | outcome [2]: inactive | outcome [3]: inactive | max response [4]: 6.99% and -4.75% | max response [5]: 4.52% (inactive) and -4.94% (inactive) | activity change % (negative = inhibition) [6]: -16.2% (inactive) | Potency [7]: inactive

O=C1CCCCC1
max response [1]: -9.55% | outcome [2]: inactive | outcome [3]: inactive | max response [4]: -8.36% | max response [5]: -0.633% (inactive) | activity change % (negative = inhibition) [6]: -11.2% (inactive) | Potency [7]: inactive | Potency [8]: inactive

Cc1ccccc1C#N
max response [1]: -8.62% | outcome [2]: inactive | outcome [3]: inactive | max response [4]: -10.7% | max response [5]: 15.6% (inactive) | activity change % (negative = inhibition) [6]: 4.81% (inactive) | Potency [7]: inactive | Potency [8]: inactive | activation [9]: -0.804% (inactive)

OCCO
max response [1]: 7.28% | outcome [2]: inactive | outcome [3]: inactive | max response [4]: 0.506% | max response [5]: 11.2% (inactive) | activity change % (negative = inhibition) [6]: 21% (inactive) | Potency [7]: inactive | Potency [8]: inactive | activation [9]: -3.22% (inactive)

Cc1ccc(CO)cc1
max response [1]: -4.09% | outcome [2]: inactive | outcome [3]: inactive | max response [4]: -4.56% | max response [5]: 0.12% (inactive) | activity change % (negative = inhibition) [6]: 14.7% (inactive) | Potency [7]: inactive

Nc1cc(Cl)c(N)c(Cl)c1
max response [1]: -14.2% | outcome [2]: inactive | outcome [3]: inactive | max response [4]: 7.26% and 6.97% | max response [5]: -5.31% (inactive) and -44.9% (inactive) | activity change % (negative = inhibition) [6]: -9.25% (inactive) | Potency [7]: inactive | Potency [8]: 42.2 µM (active) | activation [9]: 0.0675% (inactive) and 1.35% (inactive)

NC(N)=S
max response [1]: -8.98% | outcome [2]: inactive | outcome [3]: inactive | max response [4]: 10% | max response [5]: 4.07% (inactive) | activity change % (negative = inhibition) [6]: -6.09% (inactive) | Potency [7]: inactive | Potency [8]: inactive | activation [9]: -1.07% (inactive)
